Assay results from PubChem BioAssay AID623995 (National Center for Advancing Translational Sciences (NCATS), 2012).
The other results are listed elsewhere or left out. Results filed as inconclusive are left out. Active and inactive are the calls of the source. The call rests on the fitted dose curve; in most records, active means well fitted inhibition curve with a large enough effect; inconclusive means small, poorly fitted or top-dose-only effect; inactive means no such curve, though single readings can be large or run the other way.

Biological target: Isocitrate dehydrogenase [NADP] cytoplasmic (Homo sapiens) (UniProt O75874)
Sequence (O75874 whole entry, looked up): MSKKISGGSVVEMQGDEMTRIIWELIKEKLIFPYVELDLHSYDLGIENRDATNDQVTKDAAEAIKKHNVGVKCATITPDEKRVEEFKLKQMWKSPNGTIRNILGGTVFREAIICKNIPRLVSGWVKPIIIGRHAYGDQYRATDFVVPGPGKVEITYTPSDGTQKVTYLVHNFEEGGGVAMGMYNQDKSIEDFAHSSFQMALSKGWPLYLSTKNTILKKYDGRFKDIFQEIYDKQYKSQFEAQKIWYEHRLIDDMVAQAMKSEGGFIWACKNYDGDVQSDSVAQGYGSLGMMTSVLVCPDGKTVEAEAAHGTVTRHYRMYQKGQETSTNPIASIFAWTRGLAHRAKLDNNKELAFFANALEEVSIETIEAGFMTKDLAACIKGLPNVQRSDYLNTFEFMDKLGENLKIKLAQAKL
Assay: qHTS for Inhibitors of mutant isocitrate dehydrogenase 1 (IDH1): Cherrypicks in WT IDH1; further: nearly all actives have a fitted effect of over 55% in size
Details: WT IDH1 enzyme, NADPH diaphorase/resazurin fluorescence; series mostly up to 115 µM; activity change, negative = inhibition: at the top concentration
Text: Unbiased genomic sequencing for 22 glioma genomes found recurrent mutation of isocitrate dehydrogenase 1 (IDH1) on chromosome 2q33-a gene encoding the cytosolic isoform of IIDH1associated with the tricarboxylic acid cycle (TCA) that catalyzes the oxidative decarboxylation of isocitrate, yielding alpha-ketoglutarate and CO2 via NADP+ to NADPH conversion. Subsequent studies confirmed the recurrent IDH mutations in up to 70% of secondary gliomas and in 10% of AML cases. […] This in effect defines IDH1 as an oncogene, and provides an extraordinary opportunity to discover chemical probes against mutant IDH1 that may translate into much needed new therapies for glioma and AML patients. QHTS-compatible fluorescent, enzymatic assay was developed to identify inhibitors of the IDH1 mutant (AID 602179). To identify selectivity of the identified inhibitors, a secondary enzymatic assay against the WT IDH1 was also developed. Inhibition of the WT IDH1 leads to a decrease in the amount of NADPH relative to a DMSO control and a concomitant decrease in the fluorescence of the diaphorase/resazurin enzyme product resorufin at 590 nm. Compounds were screened as a concentration-titration series that ranged from 115 uM to 0.20 uM. NIH Molecular Libraries Probe Production Network [MLPCN] NIH Chemical Genomics Center [NCGC] MLSCN Grant: R03 DA032129 PI Name: Dr. Lenny Dang
Enzyme buffer was dispensed into black, solid 1536-well plates at 3 microL/well in 20 mM Tris buffer, pH 7.5, containing final concentrations of 10 mM MgCl2, 20 mM NaCl, 0.05% BSA, 2 mM b-ME and 0.65 nM WT IDH1. Then, 23 nL of compounds or DMSO were delivered to each well using a pin tool. The substrate and detection buffer (1 uL; 20 mM Tris buffer, pH 7.5, containing final concentrations of 10 mM MgCl2, 20 mM NaCl, 0.05% BSA, 0.06 mM NADP+, 0.53 uM diaphorase, 0.012 mM resazurin and 0.08 mM isocitrate) was added to start the enzymatic reaction. The fluorescence intensity was monitored in kinetic mode on a ViewLux plate reader at 598 nm for 10 minutes (Ex 525, EM 598, bodipy mirror, 0.5 sec exposure). The % Activity was determined from the corrected fluorescence values. As no specific WT IDH1 inhibitors have been identified in the literature, 1x (0.65 nM) and 0x WT IDH1 enzyme controls (untreated) were included to normalize % Activity of identified inhibitors; 0x enzyme values corresponded to 100% Activity (full inhibition), while 1x WT IDH1 enzyme values were used to normalize 0% Activity (no inhibition). Concentration-response curves were fitted to the signals arising from the resulting fluorescence. The concentration-response curves were then classified based on curve quality (r2), response magnitude and degree of measured activity, and compounds were subsequently categorized based on their curve class. […] Keywords: Isocitrate dehydrogenase, IDH1, IDH1 R132H, 2-HG, 2-hydroxyglutarate, AML, glioma, MLSMR, MLPCN, NIH Roadmap, qHTS, NCGC
Potency means the concentration at half of the fitted maximal effect.

Compound	activity change, negative = inhibition	Potency
CCOC(=O)c1oc2c(CN3CCN(CCO)CC3)c(O)c(CC)cc2c(=O)c1-c1nc2ccccc2s1	0.488% (inactive)	
CCOC(=O)c1ccc(N2C(=O)c3n[nH]c(-c4ccco4)c3C2c2ccc(O)cc2)cc1 (centres undefined)	-10.9% (inactive)	
CC(C)Nc1nc(N(c2ccccc2)c2ccccc2)nc(-n2ccnc2)n1	-7.64% (inactive)	
CC(C)(C)c1ccc(S(=O)(=O)Nc2ccc(O)c(Sc3nc4ccccc4s3)c2)cc1	11.2% (inactive)	
COc1ccc(/C=C2/SC(=O)N(CCCCCC(=O)Nc3ccccc3C(=O)O)C2=S)cc1		79.4 µM (active)
C(=N/Nc1cc(N2CCOCC2)nc(N2CCOCC2)n1)/c1ccccc1	-2.88% (inactive)	
Cn1c(COc2ccc(Cl)cc2)nc2ccccc2c1=O	-2.18% (inactive)	
COc1ccc(/C=N/Nc2cc(N3CCOCC3)nc(C)n2)c(OC)c1	3.66% (inactive)	
CCCc1[nH]nc2c1C(c1ccc(OC)c(Cn3nc(C)c(Br)c3C)c1)C(C#N)=C(N)O2 (centres undefined)	15.8% (inactive)	
CCSc1nc2sc3c(c2c(=O)n1-c1ccc(C)cc1)CCN(C)C3	-9.91% (inactive)	
COC(=O)c1cccc(N(C(=O)c2ccco2)C(C(=O)NC2CCCC2)c2ccco2)c1 (centres undefined)	4.88% (inactive)	
CCCNc1ncnc2c1c(-c1ccccc1)cn2-c1ccc(OCC)cc1	-9.03% (inactive)	
COc1cc2c(-c3ccc4c(c3)OCO4)c(-c3ccsc3)oc(=O)c2cc1OC	2.94% (inactive)	
COc1ccc(C(C(=O)NC2CCCCC2)N(C(=O)c2snc(C(N)=O)c2N)c2ccccc2OC)cc1 (centres undefined)	-5.01% (inactive)	
CCCCC(=O)NC(c1ccc(OC)c(OC)c1)c1ccc2cccnc2c1O (centres undefined)	-5.29% (inactive)	
Cc1nc(C)c(C(=O)N(c2ccc(C)c(C)c2)C(C(=O)NCc2ccco2)c2ccccc2)s1 (centres undefined)	-5.09% (inactive)	
Cc1cccc(N(C(=O)Cc2cccs2)C(C(=O)NC2CCCC2)c2ccsc2)c1 (centres undefined)	-5.18% (inactive)	
COc1ccc(C(CCN(Cc2ccc(OC)c(OC)c2)C(=O)CCl)c2ccccc2)cc1 (centres undefined)	-5.8% (inactive)	
CCCOc1ccc(C2c3c(-c4ccccc4O)n[nH]c3C(=O)N2Cc2cccnc2)cc1 (centres undefined)	2.01% (inactive)	
N#CC1=C(N)C(C#N)(C#N)[C@H](c2ccsc2)[C@H]2COCC=C12	130% (inactive)	
Cc1nc(-c2ccc(Cl)cc2)sc1C(=O)CBr	7.04% (inactive)	
CC(C)N(C(=O)CSc1nc(COc2ccccc2)nc2ccccc12)C(C)C	-3.75% (inactive)	
CCCc1nc2c(c(=O)c3ccccc3n2C)c(=O)n1C1CCCCCC1	1.92% (inactive)	
CCC(C)(C)NC(=O)C(c1cccn1C)N(Cc1ccc(C)cc1)C(=O)Cn1nnc2ccccc21 (centres undefined)	4.89% (inactive)	
Cc1ccc(Nc2nc(CSc3nnc(-c4ccncc4)n3-c3ccccc3C)cs2)cc1	-9.79% (inactive)	
O=C1c2cccc3cccc(c23)C(=O)N1CCCCCc1n[nH]c(=S)o1	25.5% (inactive)	
COc1cc(/C=C2/C(=O)ON=C2C)ccc1OCc1ccccc1F	4.5% (inactive)	
Cc1ccc2nc(N3C(=O)C(O)=C(C(=O)c4ccco4)C3c3cccc(O)c3)sc2c1 (centres undefined)	-9.63% (inactive)	
COc1cc(/C=C2/SC(=S)N(Cc3ccccc3)C2=O)cc(OC)c1O	-23.7% (inactive)	
